Article PMC5540273 (PLoS ONE, 2017)

Key:
ERK2 = tested on: T1, ERK2
T1 construct: gene MAPK1

ERK3 = tested on: T2, ERK3
T2 construct: gene MAPK6

ERK4 = tested on: T3, ERK4
T3 construct: gene MAPK4
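Also: kd values determined as follow-up on hits from a single-replicate KINOMEscan panel screen.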

Work on `CS(=O)(=O)CCNCc1nc(-c2ccc3ncnc(Nc4ccc5c(cnn5Cc5ccccc5)c4)c3c2)cs1.Cl.Cl` [GW569716] yielded a Kd (ERBB3) of 69 nM and a Kd (ERBB4) of 8.2 nM.
`CS(=O)(=O)CCNCc1nc(-c2ccc3ncnc(Nc4ccc(OCc5ccccc5)c(Cl)c4)c3c2)cs1.Cl` [GW582764] showed a Kd (ERBB4) of 69 nM.
With `Cc1ccc(-c2nc(Nc3ccncc3)c3ccccc3n2)s1` [GSK189015] the Kd (ERK2) was > 10 µM.
In the case of `CC(=O)c1c(C)c2cnc(Nc3ccc(N4CCNCC4)cn3)nc2n(C2CCCC2)c1=O`, the Kd (ERK3) is reported as > 10 µM.
For `CCn1c(-c2c(N)noc2C)nc2cnccc21` [SB-737856], the Kd (ERK3) was > 10 µM.
For `Cc1c(Cn2c3ccccc3n3c(=O)cc(N4CCOCC4)nc23)cccc1C(F)(F)F` [GSK2306394], the Kd (ERK4) was > 10 µM.
`Cc1nccc(-c2c(-c3ccc(F)cc3)ncn2CCCN2CCOCC2)n1.Cl` [SB-282975] was tested, and the Kd (ERK4) was > 10 µM.
`Cn1cnc2c(N)ncnc21` [SKF-97623] was tested, and the Kd (FLT3-autoinhibited) was > 10 µM.
For `O=C(Nc1n[nH]c2nc(-c3cccs3)c(Br)cc12)C1CC1` [SB-735297], the Kd (FLT3) was 150 nM.
`CS(=O)(=O)Cc1ccc(Nc2nccc(-c3c(-c4cccc(NC(=O)C5CCCCC5)c4)nn4ncccc34)n2)cc1` [GSK350559] showed a Kd (FLT3) of 74 nM.
